Test results as given in ChEMBL document CHEMBL4513216, “Probing the Open Global Health Chemical Diversity Library for Multistage-Active Starting Points for Next-Generation Antimalarials” (ACS Infect Dis, 2020).
In all, about 69,000 compounds went through this assay and about 8,600 (12%) showed an effect of 50% or more. The sample as a whole holds a higher share of strong results than the screen did.

System: Plasmodium berghei
Experiment: Screen against P. berghei liver stage (PbLuc), transformed with Luciferase, at 10uM
Type: functional, HepG2
Conditions: tested at 10 uM

Structure (SMILES)	INHIBITION [%]
Cc1cncc(NC(=O)c2ccc(CN3CC[C@H](O)C3)cc2)c1	87.5
Cc1noc(CN2CCN(C(=O)c3ccccn3)CC2)n1	37.3
COc1cccc(-n2cc3[nH]c(=O)n(Cc4cccc(F)c4)n3c2=O)c1	36.3
Cn1c2ncccc2c(=O)n1CC(=O)NCCc1c(F)cccc1F	39.6
COc1cccc2c1OCC(C(=O)N(C)CCCc1cnn(C)c1)C2 (centres undefined)	40.9
CC(C(=O)N1CCCCCC1)N1CCN(Cc2nccn2C)CC1 (centres undefined)	37.4
COc1ccc(-c2ccncc2)cc1CNC1CCCC1	51.7
Cn1nc(COCC2CC2)c2c1CN(CC1CC1)CC2	21.6
Cc1nnc2n1CCN(C(=O)CN1C(=O)CCCc3ccccc31)C2	2.82
Cc1cc(CN(C)CC2CCCN(CCc3ccc(Cl)cc3)C2)[nH]n1 (centres undefined)	86.6
CCN1CC2(CCC1=O)CCN(CCOc1ccc(F)cc1)CC2	10.1
Cc1nc2c(c(NCCNC(=O)C(C)C)n1)Cc1ccccc1OC2	-0.55
Cc1ncnc2c1CCN(C(=O)CN(C)C)CC2	46.7
O=C1N(Cc2cccc(F)c2)CCC12CCCN(c1ncc(F)cn1)C2 (centres undefined)	8.66
CC(C)NCc1nc(-c2ccc3c(c2)OCO3)c[nH]1	-40.5
CC(C)CCc1nc(CNCC2CN(C)CCO2)cs1 (centres undefined)	-21.9
Cc1noc2ncc(C(=O)NCC3CCCO3)cc12 (centres undefined)	-17.45
Cc1ccc(N2CCc3c(CN(C)Cc4ccco4)cncc3C2)nn1	-11.2
Cc1ccnc(NCCNC(=O)CCNC(=O)c2ccccc2F)c1	57
Clc1ccc(-c2nnc(CNCCn3cccn3)o2)c(Cl)c1	-38.2

Structure (SMILES)	INHIBITION [%]
CS(=O)(=O)CCNC(=O)Nc1ccc(Cl)cc1-n1cccc1	35.4
Cn1cc(I)c(C(=O)NCCCn2cc(Br)cn2)n1	26.8
CC(OCC1CC1)C(=O)NCc1ccc(Cn2ccnc2)cc1 (centres undefined)	30.1
CN1CCN(Cc2cccnc2)C2(CCN(Cc3ccoc3)C2)C1=O (centres undefined)	-24.9
NC(=O)CN1CCOCC(Cc2cccc(F)c2)C1 (centres undefined)	-44.2
CCN1CCOC(CNCc2ccc(OCc3ccccn3)cc2)C1 (centres undefined)	3.5
Cc1cccc(CNC(Cc2ccsc2)c2nccs2)n1 (centres undefined)	-24.4
Cn1c(CCNC(=O)Nc2cn[nH]c2)nc2ccc(F)cc21	-5.52
CC(=O)c1ccc(OCC(=O)c2cccn2C)cc1	-175
CNCC(=O)N1CCC(c2cccc(Oc3ccccc3)n2)CC1	29.5
CCCn1cc(NC(=O)c2ccncc2)ccc1=O	50.8
O=C(c1cscn1)N1CC[C@@H]2[C@@H]1CCN2CC1CCOC1 (some centres undefined)	49.4
CC(C)CNC(=O)CN1C=Nc2ccccc2S1(=O)=O	56.1
Cc1ccc(C(N)=O)c(N2Cc3cnc(C(C)(C)C)nc3C2)n1	17.1
CN1CCN(CCNC(=O)C(OC2CCCC2)c2ccccc2)CC1 (centres undefined)	35.2
CN1CCCC(CCCc2cccnc2)(C(N)=O)C1 (centres undefined)	50.1
COc1ccc(CC(C)(O)CNC(=O)c2cccs2)cc1 (centres undefined)	-18
Cc1ccc(CNc2ccccc2-n2ccc(C)n2)nc1	40.5
CNc1ccc(CC2CCCN(C(=O)c3cnccn3)C2)nn1 (centres undefined)	32.3
O=C(c1cnc(Nc2ccccc2)nc1)N1CCCC2(CCNC2)C1 (centres undefined)	58.1

Structure (SMILES)	INHIBITION [%]
N#Cc1ccc(Cl)cc1NCC1CCOC1 (centres undefined)	-10.5
Cc1nc(-c2cccc(C(=O)O)c2)cc(C2CCN(C(C)C)C2)n1 (centres undefined)	0.0932
c1cnc(NCc2nnn3c2CN(CC2CC2)CCC3)nc1	10.6
CN1CCC(N(Cc2ccco2)S(=O)(=O)c2ccc(Cl)cc2)CC1	27.9
CCOCC(=O)Nc1nccn1Cc1ccc(Br)cc1	45.2
O=C(O)CCc1cccc(C2CCCN2Cc2cccc(Cl)c2)n1 (centres undefined)	19.6
Cc1cccc(-c2nc(CNC3CCc4ncnn4C3)no2)c1 (centres undefined)	23.7
CN(Cc1ccco1)[C@@H]1CN(Cc2ccsc2)C[C@@H]2CCCO[C@@H]21	17.5
O=C(CCc1ccccc1F)NS(=O)(=O)c1ccc2c(c1)OCCO2	50.3
COCC(=O)N1CCC2(CC1)CN(CC1CC1)c1ccc(F)cc12	77.4
CC(=O)c1ccc(-c2cnn(CC(=O)Nc3ccnn3C)c2)nc1	46.1
CC(C)c1nn(C)c(Cl)c1CNCC(O)c1cccc(F)c1 (centres undefined)	42
Cc1ccc(CN2CC[C@H]3[C@H](CC(Cn4cccn4)N3C)C2)s1 (some centres undefined)	25.3
Cc1nc(CN2CCC3(CCCO3)CC2)c2ccccn12	53.6
CC(C)NC1CCc2c(ccc(=O)n2CCN2CCCC2=O)C1 (centres undefined)	-20.1
Cc1nn(C)c(C)c1S(=O)(=O)NCC1(C(N)=O)CCOCC1	74.5
CCOCC1CN(CCN2CCCCC2)Cc2cnn(C)c21 (centres undefined)	36.9
OC1(CN2CCC(Oc3cccc(C(F)(F)F)c3)CC2)CNCCOC1 (centres undefined)	37.1
COCC(=O)N1CC[C@@H]2CN(Cc3cccnc3)S(=O)(=O)[C@@H]2CC1	43
